Experimental data taken from PubChem BioAssay (NCATS).
Records with an inconclusive call do not appear. A call without a number means that no potency is given here. The source made the active and inactive calls. Calls follow the shape of the dose curve; as a rule, active = well fitted inhibition curve with a large enough effect; inconclusive = small, poorly fitted or top-dose-only effect; inactive = flat fitted curve, though single readings scatter.

assay: P-glycoprotein substrates identified in KB-8-5-11 adenocarcinoma cell line, qHTS therapeutic library screen (AID 1346987); settings: KB-8-5-11 (P-gp overexpressing) viability, CellTiter-Glo, 72 h; series mostly up to 44.5 µM; also: nearly all actives have a fitted effect of over 65% in size
Outline: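 In this qHTS, P-gp-rich KB-8-5-11 cells received library compounds across a concentration range. Viability was quantified by luminescence after 72 h at 37 degree C.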

Row | Compound | Potency
1 | C=C(C(=O)O)[C@@H]1CC[C@H](C)[C@@H]2CC(=O)C(C)=C2C1 | inactive
2 | CC(C)/C=C1/NC(=O)C(C(C)C)n2c1nc1c(O)cccc1c2=O (stereo not given) | inactive
3 | C=C1CC/C=C(/CO)C(=O)C[C@@H]2[C@@H]1C[C@@]2(C)COC(C)=O | inactive
4 | CC1(C)C(=O)CCC2(C)C1C(O)C=C1COC(=O)C12O (stereo not given) | inactive
5 | CC(O)C(=O)/C=C/C=C/C(=O)OC1C=C2COC(=O)C2(O)C2(C)CCCC(C)(C)C12 (stereo not given) | inactive
6 | NCCCCN(Cc1nc2ccccc2[nH]1)[C@H]1CCCc2cccnc21 | inactive
7 | COc1c(C)c(OCC=C(C)C)cc2c1CNC2=O | inactive
8 | CC(C)[C@@H](C(=O)O)N1Cc2c(cc(O)c3c2O[C@]2(C3)[C@H](C)CCC3C(C)(C)[C@H](O)[C@H](O)C[C@@]32C)C1=O (stereo not given in full) | inactive
9 | CC1(C)CC[C@]2(C(=O)O)[C@H](O)C[C@]3(C)C(=CCC4[C@@]5(C)CC[C@H](O[C@@H]6OC[C@@H](O)[C@H](O)[C@H]6O)[C@@](C)(C(=O)O)C5CC[C@]43C)[C@@H]2C1 (stereo not given in full) | inactive
10 | Cc1cccc(NC(=O)CN2CCC(c3ccccn3)CC2)c1 | inactive
